# About 1,300 (0.41%) of roughly 320,000 compounds were called active. Roughly 3% stayed inconclusive and do not appear here. How the calls were made is not given here. Only a sample is shown. Entries with a potency or affinity are not part of this list.
# Experiment: growth inhibition of non-replicating M. tuberculosis (AID 488890);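 further: plate controls were DMSO cells for no effect and high antibiotic wells for full effect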
# Conditions: Mycobacterium tuberculosis non-replicating, at 25 µM, stronger effect = higher value
row,Structure (SMILES),inhibition
1,NC(=O)c1sc2nc(N3CCOCC3)c3c(c2c1N)CCCC3,3.31%
2,CCN(CC)CCOC(=O)C(Cc1ccco1)Cc1cccc2ccccc12 (stereo unspecified),12.1%
3,COc1ccc2c(c1OC)C(=O)OC2Nc1nc(-c2cc3ccccc3oc2=O)cs1 (stereo unspecified),2.83%
4,COc1cc(S(=O)(=O)N2CCOCC2)cc(C(=O)OCC(=O)NC2CCCCC2)c1OC,-1.4%
5,O=C(/C=C/c1cc([N+](=O)[O-])ccc1OC(F)F)Nc1cccc(OC(F)F)c1,0.25%
6,COCCn1c(=NC(=O)CSCC(=O)N2CCOCC2)sc2ccccc21,-8.23%
7,Cn1cccc1C(=O)OCC(=O)Nc1cccc(S(=O)(=O)N2CCOCC2)c1,-0.69%
8,COC(=O)C1=C(c2ccc(OC)c(OC)c2)C[C@@H]2CC[C@H]1N2C(=O)NCc1cc(C)oc1C(F)(F)F,-13.9%
9,Oc1cccc(Nc2nc(-c3ccccc3Cl)nc3ccccc23)c1,1.57%
10,O=C(Nc1ccccc1)c1ccc(OC(=O)c2cc3ccccc3o2)cc1,45.2%
11,Cc1ccnc(NC(=O)c2oc3ccccc3c2C)c1,20.3%
12,CC(C)C(=O)Nc1cccc(NC(=O)c2cc3ccccc3o2)c1,2.48%
13,O=C(O)c1ccc(NC(=O)c2cc3ccccc3o2)cc1,19.5%
14,Cc1ccc(C)c(NC(=O)c2cc3ccccc3o2)c1,75.5%
15,O=C(Nc1ccc(NC(=O)c2cc3ccccc3o2)cc1)c1ccco1,2.59%
16,CC(=O)Nc1cccc(NC(=O)c2cc3ccccc3o2)c1,32.4%
17,O=C(COC(=O)c1cc2ccccc2o1)c1ccccc1,51.9%
18,O=C(CSCc1cnn(-c2ccccc2)c1-n1cccc1)N1CCN(Cc2ccccc2)CC1,2.12%
19,C=CC[C@@H](CC(=O)N[C@H](CO)Cc1ccccc1)C(=O)N[C@@H](COC(=O)[C@@H](CC=C)CC(=O)OC(C)(C)C)Cc1c[nH]c2ccccc12,61%
20,CCN(Cc1ccccc1)C(=O)CSc1nc(C)cc(=O)[nH]1,10.7%
21,Nc1c(C(=O)Nc2cccc(F)c2)nnn1-c1cccc(C(F)(F)F)c1,-17.3%
22,COc1cc(C[C@@H]2C(=O)OC[C@H]2Cc2ccc(OC)c(OC)c2)ccc1O,-6.61%

row,Structure (SMILES),inhibition
1,O=S(=O)(NCC(c1ccco1)N1CCCCC1)c1ccccc1C(F)(F)F (stereo unspecified),5.94%
2,Cc1ccc(C(=O)N(C)CCOc2ccccc2)cc1S(=O)(=O)N1CCCCC1,14.5%
3,O=C(NC1CCCCC1)C(c1cccs1)N(CCCN1CCOCC1)C(=O)c1ccc(-c2ccccc2)[nH]1 (stereo unspecified),44.4%
4,CC(=O)c1ccc(NC(=O)c2cc3ccccc3o2)cc1,76.8%
5,COc1ccc(NC(=O)c2cc3ccccc3o2)cc1OC,53.8%
6,Cc1ccc(C2=NN(CCC(=O)NCc3ccc4c(c3)OCO4)C(=O)CC2)cc1,4.59%
7,COCCN(C(=O)C1CCCO1)c1c(N)n(CC(C)C)c(=O)[nH]c1=O (stereo unspecified),-18.2%
8,NC(=S)N/N=C/c1c(O)c(Br)cc2oc3c(c12)CCCC3,56.5%
9,Oc1ccc2oc3c(c2c1C=NCc1ccncc1)CCCC3,3.96%
10,Cc1nnc(SCC(=O)NNC(=O)c2ccco2)n1-c1cccc(Cl)c1,-5.26%
11,CCC(CC)C(=O)N=C1SC2CS(=O)(=O)CC2N1CCc1ccc(OC)c(OC)c1 (stereo unspecified),-2.38%
12,Cn1nnnc1Sc1ncnc2scc(-c3ccccc3)c12,48.6%
13,Cn1nnnc1Sc1ncnc2scc(-c3ccc(-c4ccccc4)cc3)c12,77%
14,Nc1nc(SCCO)[nH]c(=O)c1NC(=O)c1ccco1,-5.12%
15,CCCCCN(C(=O)CCC(=O)OCCOc1ccccc1)c1c(N)n(CCCC)c(=O)[nH]c1=O,-0.11%
16,CCCCN(C)C(=O)c1cc2cc3ccc(OC)cc3nc2o1,71.6%
17,CCN1CCN(C(=O)c2cc3cc4ccc(OC)cc4nc3s2)CC1,18.5%
18,O=c1[nH]c(C2C3CC4CC(C3)CC2C4)nc2ccccc12 (stereo unspecified),21.6%
19,COc1ccc(C(CC(=O)N2CCCC(C)C2)c2c(OC)cc(OC)c3ccc(=O)oc23)cc1 (stereo unspecified),28.4%
20,Cc1ccc(S(=O)(=O)Nc2ncnc3ccccc23)cc1,-1.77%
21,CCCCn1c(SCC(=O)NCc2ccco2)nc2cc(S(N)(=O)=O)ccc21,1.57%
22,COc1ccc(C2=NN(C(=O)CSc3nc(=O)n4cc(C)ccc4n3)C(c3ccc(C)cc3)C2)cc1 (stereo unspecified),38.7%

row,Structure (SMILES),inhibition
1,Cc1ccc2cc(C3CC(c4ccco4)=NN3C(=O)CCC(=O)O)c(Cl)nc2c1 (stereo unspecified),2.6%
2,CCOC(=O)c1c(C)c(C(=O)NC(C)COC)c(C)n1CC (stereo unspecified),-4.24%
3,N#Cc1c(-c2ccc(Cl)cc2)nc2n(c1=O)CCCS2,4.51%
4,O=c1c(C(c2ccc(Cl)cc2)c2c(O)nc3n(c2=O)CCCS3)c(O)nc2n1CCCS2,8.19%
5,O=C(N/N=C/c1ccc([N+](=O)[O-])cc1)c1cccnc1,-3.53%
6,Cc1ccc(C(=O)N/N=C\c2sccc2C)cn1,-5.99%
7,Cc1ccc(/C=N\NC(=O)c2cncc(Br)c2)o1,46.2%
8,O=C(N/N=C/c1ccccc1[N+](=O)[O-])c1ccncc1,35.4%
9,Cc1ccc(C(=O)N/N=C\c2ccc([N+](=O)[O-])o2)cn1,70.4%
10,O=C(N/N=C/c1ccc(-c2ccccc2[N+](=O)[O-])o1)c1cncc(Br)c1,11.6%
11,O=C(N/N=C/c1cccn1-c1ccc([N+](=O)[O-])cc1)c1cccnc1,-10.5%
12,O=C(N/N=C/c1ccc(O)c([N+](=O)[O-])c1)c1ccncc1,56.1%
13,CCOc1ccc(C(=O)NC2CCN(C(=O)Nc3ccc(F)cc3)CC2)cc1,-4.31%
14,CN(c1ccccc1)S(=O)(=O)c1ccc(Cl)c(C(=O)NC2=NCCS2)c1,27.5%
15,O=C(Nc1nnc(C23CC4CC(CC(C4)C2)C3)s1)c1ccc(N2C(=O)CCC2=O)cc1,13.4%
16,COc1cc(NC(=S)N2CCOCC2)c(OC)cc1Cl,1.57%
17,CCOc1ccccc1NC(=O)C1CCCCN1S(=O)(=O)c1ccc(F)cc1 (stereo unspecified),14.8%
18,COc1ccc(/C=C2\C(=O)NC(=O)N(Cc3ccccc3)C2=O)c(OC)c1OC,-15.4%
19,O=C(NCC(=O)N1CCN(Cc2ccc3c(c2)OCO3)CC1)c1ccccc1F,6.65%
20,N#C/C(N)=C(/C#N)N=Cc1cccc(Cl)c1,8.31%
21,CNC(=O)/C(C#N)=C/c1ccc(OCCOc2ccccc2)cc1,63.6%
22,Cn1cccc1/C=N\NC(=O)c1cncc(Br)c1,-6.5%

row,Structure (SMILES),inhibition
1,Cc1ccc(/C=N/NC(=O)C(C)Oc2ccccc2[N+](=O)[O-])s1 (stereo unspecified),-10.9%
2,CCOc1ccc(NC(C)C(=O)N/N=C/c2ccc([N+](=O)[O-])cc2)cc1 (stereo unspecified),7.41%
3,O=C(N/N=C/c1cccc([N+](=O)[O-])c1)c1cccc(Br)c1,-5.27%
4,CCOc1ccc(/C=N/NC(=O)CCC(=O)Nc2ccc(F)cc2)cc1,1.12%
5,CCOc1ccc(NC(=O)CCC(=O)N/N=C/c2ccc3c(c2)OCO3)cc1,12.5%
6,O=C(N/N=C/c1ccc(Br)s1)c1cccc([N+](=O)[O-])c1,-22%
7,O=C(N/N=C/c1ccc(O)cc1)c1cncc(Br)c1,17.6%
8,COC(=O)c1c(C)[nH]c(C(=O)CSc2nnnn2-c2ccccc2)c1C,-4%
9,O=C(COC(=O)c1ccccc1NC(=O)c1ccco1)NC1CCS(=O)(=O)C1 (stereo unspecified),73.7%
10,O=C(COC(=O)C1CCN(C(=O)Nc2ccccc2)CC1)NCC(F)(F)F,-2.77%
11,CS(=O)(=O)N1CCC(C(=O)NCc2ccc(Cl)cc2)CC1,8.1%
12,COc1ccc(-n2nc3cc(C)c(NC(C)=O)cc3n2)cc1,1.69%
13,COC(=O)Cn1c(CN2CCN(C(=O)c3ccco3)CC2)nc2c1c(=O)n(C)c(=O)n2C,0.07%
14,O=P(Cc1cccc[n+]1[O-])(c1ccccc1)c1ccccc1,-13.7%
15,CC(C)C(c1nnnn1Cc1ccccc1)N1CCN(Cc2ccc3c(c2)OCO3)CC1 (stereo unspecified),31.2%
16,Cc1nc(SCC(=O)N2CCOCC2)c2c(=O)n(C)c(=O)n(CC(C)C)c2n1,-4.99%
17,Cc1onc(-c2ccccc2)c1C(=O)N/N=C/c1ccc([N+](=O)[O-])c(O)c1,32%
18,O=C(N/N=C/c1ccc(Br)s1)c1ccc([N+](=O)[O-])cc1,10.3%
19,O=C(NN=Cc1ccc(N2CCOCC2)s1)c1ccc([N+](=O)[O-])cc1,0.11%
20,CCOC(=O)N/N=C/c1ccc(N2CCOCC2)s1,1.14%
21,CCOC(=O)N/N=C\c1ccc(C)s1,-9.49%
22,Cc1ccccc1NCC(=O)N/N=C\C=C\c1cccc([N+](=O)[O-])c1,44%

row,Structure (SMILES),inhibition
1,Cc1ccccc1NCC(=O)N/N=C/c1ccc([N+](=O)[O-])cc1,10%
2,Cc1onc(-c2ccccc2)c1C(=O)N/N=C/c1cccs1,51.2%
3,CN(Cc1nc2ccccc2c(=O)[nH]1)C(=O)c1ccc(S(=O)(=O)N(C)C)cc1,-7.99%
4,Cc1ccc(Cc2c(C)c(C#N)c3[nH]c4ccccc4n3c2=O)cc1,55.7%
5,COc1ccc(S(=O)(=O)N2CCC(Nc3ccccc3Cl)CC2)cc1,35%
6,COc1ccc(NC(=O)CN(Cc2ccccc2)S(C)(=O)=O)c(OC)c1,6.99%
7,CO/N=C(\C)c1ncc(C(F)(F)F)cc1N1CCOCC1,-6.77%
8,Cc1ccc(C(=O)NC(NCC2CCCO2)C(Cl)(Cl)Cl)cc1 (stereo unspecified),-8.87%
9,CC1CCCN(CCCNC(=O)c2ccc(N3CCCC3=O)cc2)C1 (stereo unspecified),-2.78%
10,O=C(CCC(=O)N1CCN(c2ccccc2)CC1)Nc1nnc(C2CCCCC2)s1,-14.5%
11,O=C(CSc1nnc(COc2ccccc2F)n1-c1ccccc1)NC1CCS(=O)(=O)C1 (stereo unspecified),-2.12%
12,Cc1ccc(NC(=S)N(CCN(C)C)Cc2cc3cc(C)ccc3[nH]c2=O)cc1,56.8%
13,COc1ccccc1CNC(=O)c1cnccn1,41.3%
14,O=C(N/N=C/c1ccc(Cl)s1)c1ccccc1[N+](=O)[O-],19.9%
15,COc1cc([N+](=O)[O-])cc(/C=N/NC(=O)c2cncc(Br)c2)c1O,10.5%
16,O=C(N/N=C/c1ccc(Br)s1)c1ccccc1[N+](=O)[O-],88.6%
17,O=C(N/N=C\c1cc(Br)c(Br)o1)c1cncc(Br)c1,-11.5%
18,Cc1ccc(-c2cc(C(=O)OCn3nnc4ccccc4c3=O)c3ccccc3n2)cc1,-0.92%

# — PubChem BioAssay AID488890 (Southern Research Specialized Biocontainment Screening …, 2010)
